Results: PubChem BioAssay AID1159580 (chemical genetic matrix, 2015)
Screen size: about 5,500 compounds; about 2,000 (36%) were called active. Not shown: some 18% with an inconclusive outcome. Cut-off read from the data, not from the text of the source: active = normalized growth mostly below about 0.91 (no sharp cut-off); inconclusive = no clear call, values can overlap the other calls; inactive = mostly above about 0.92. This is one part of the list.

Test: chemical genetic growth profiling, strain panel (AID 1159580);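 note: tested at 20 µM; growth read once vehicle control cultures reached saturation at 30 °C; 1 = growth at the plate median or of vehicle wells; lower values mean less growth of the strain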
Conditions: growth OD

Measured: normalized growth

C[N+](C)(C)CC(O)CC(=O)O (stereo unspecified)
inactive: S. cerevisiae deletion strains, locus YKL009W, strain mrt4, stronger effect = lower value 1.03 | S. cerevisiae deletion strains, locus YKL068W, stronger effect = lower value 1 | S. cerevisiae deletion strains, locus YKL085W, strain MDH1 (second series), stronger effect = lower value 1.02 | S. cerevisiae deletion strains, locus YKL085W, strain MDH1, stronger effect = lower value 1.02 | S. cerevisiae deletion strains, locus YKL160W, strain elf1, stronger effect = lower value 0.982 | S. cerevisiae deletion strains, locus YKL190W, strain CNB1, stronger effect = lower value 1.01 | S. cerevisiae deletion strains, locus YKR001C, strain vps1, stronger effect = lower value 0.993 | S. cerevisiae deletion strains, locus YKR026C, strain gcn3, stronger effect = lower value 0.98 | S. cerevisiae deletion strains, locus YKR091W, strain srl3, stronger effect = lower value 0.977 | S. cerevisiae deletion strains, locus YLL001W, strain dnm1, stronger effect = lower value 0.975 | S. cerevisiae deletion strains, locus YLL026W, stronger effect = lower value 0.991 | S. cerevisiae deletion strains, locus YLL041C, strain sdh2, stronger effect = lower value 0.985 | S. cerevisiae deletion strains, locus YLR027C, strain aat2, stronger effect = lower value 0.982 | S. cerevisiae deletion strains, locus YLR039C, strain RIC1, stronger effect = lower value 1 | S. cerevisiae deletion strains, locus YLR058C, strain SHM2, stronger effect = lower value 1.01 | S. cerevisiae deletion strains, locus YLR102C, strain apc9, stronger effect = lower value 0.997 | S. cerevisiae deletion strains, locus YLR113W, strain HOG1, stronger effect = lower value 0.994 | S. cerevisiae deletion strains, locus YLR221C, strain rsa3, stronger effect = lower value 1.03 | S. cerevisiae deletion strains, locus YLR258W, strain gsy2, stronger effect = lower value 0.981 | S. cerevisiae deletion strains, locus YLR262C, strain YPT6 (second series), stronger effect = lower value 1.01 | S. cerevisiae deletion strains, locus YLR262C, strain YPT6, stronger effect = lower value 1.02 | S. cerevisiae deletion strains, locus YLR268W, strain sec22, stronger effect = lower value 0.992 | S. cerevisiae deletion strains, locus YLR320W, strain mms22, stronger effect = lower value 0.978 | S. cerevisiae deletion strains, locus YLR330W, strain CHS5, stronger effect = lower value 1.01 | S. cerevisiae deletion strains, locus YLR342W, strain FKS1 (second series), stronger effect = lower value 0.996 | S. cerevisiae deletion strains, locus YLR342W, strain FKS1, stronger effect = lower value 0.964 | S. cerevisiae deletion strains, locus YLR357W, strain rsc2, stronger effect = lower value 0.988 | S. cerevisiae deletion strains, locus YLR370C, strain arc18, stronger effect = lower value 0.973 | S. cerevisiae deletion strains, locus YLR371W, strain rom2, stronger effect = lower value 0.999 | S. cerevisiae deletion strains, locus YLR384C, strain iki3, stronger effect = lower value 0.967 | S. cerevisiae deletion strains, locus YLR418C, strain cdc73, stronger effect = lower value 0.993 | S. cerevisiae deletion strains, locus YML016C, strain PPZ1, stronger effect = lower value 1 | S. cerevisiae deletion strains, locus YML032C, strain rad52, stronger effect = lower value 1 | S. cerevisiae deletion strains, locus YML120C, strain ndi1, stronger effect = lower value 0.998 | S. cerevisiae deletion strains, locus YML124C, strain tub3, stronger effect = lower value 1 | S. cerevisiae deletion strains, locus YMR058W, strain fet3, stronger effect = lower value 0.991 | S. cerevisiae deletion strains, locus YMR078C, strain ctf18, stronger effect = lower value 0.998 | S. cerevisiae deletion strains, locus YMR125W, strain sto1, stronger effect = lower value 0.969 | S. cerevisiae deletion strains, locus YMR129W, stronger effect = lower value 0.991 | S. cerevisiae deletion strains, locus YMR205C, strain PFK2, stronger effect = lower value 0.989 | S. cerevisiae deletion strains, locus YMR223W, strain ubp8, stronger effect = lower value 1.01 | S. cerevisiae deletion strains, locus YMR231W, strain pep5, stronger effect = lower value 0.983 | S. cerevisiae deletion strains, locus YMR263W, strain SAP30, stronger effect = lower value 1.01 | S. cerevisiae deletion strains, locus YMR307W, strain GAS1, stronger effect = lower value 0.949 | S. cerevisiae deletion strains, locus YNL067W, strain RPL9B, stronger effect = lower value 1 | S. cerevisiae deletion strains, locus YNL071W, strain lat1, stronger effect = lower value 0.992 | S. cerevisiae deletion strains, locus YNL128W, strain TEP1, stronger effect = lower value 1.01 | S. cerevisiae deletion strains, locus YNL153C, strain GIM3, stronger effect = lower value 1.01 | S. cerevisiae deletion strains, locus YNL183C, strain NPR1, stronger effect = lower value 0.922 | S. cerevisiae deletion strains, locus YNL209W, strain ssb2, stronger effect = lower value 0.989 | S. cerevisiae deletion strains, locus YNL233W, strain BNI4, stronger effect = lower value 1 | S. cerevisiae deletion strains, locus YNL248C, strain rpa49, stronger effect = lower value 0.98 | S. cerevisiae deletion strains, locus YNL250W, strain rad50, stronger effect = lower value 0.995 | S. cerevisiae deletion strains, locus YNL271C, strain bni1, stronger effect = lower value 0.996 | S. cerevisiae deletion strains, locus YNL298W, strain CLA4, stronger effect = lower value 0.984 | S. cerevisiae deletion strains, locus YNL307C, strain MCK1, stronger effect = lower value 1.01 | S. cerevisiae deletion strains, locus YNL322C, strain KRE1 (second series), stronger effect = lower value 0.963 | S. cerevisiae deletion strains, locus YNL322C, strain KRE1, stronger effect = lower value 1 | S. cerevisiae deletion strains, locus YNR049C, strain mso1, stronger effect = lower value 0.981 | S. cerevisiae deletion strains, locus YNR052C, strain pop2, stronger effect = lower value 0.994 | S. cerevisiae deletion strains, locus YOL006C, strain TOP1, stronger effect = lower value 1.03 | S. cerevisiae deletion strains, locus YOL012C, strain htz1 0.718 | S. cerevisiae deletion strains, locus YOL147C, strain pex11, stronger effect = lower value 1.01 | S. cerevisiae deletion strains, locus YOR001W, strain rrp6, stronger effect = lower value 0.999 | S. cerevisiae deletion strains, locus YOR061W, strain CKA2, stronger effect = lower value 1.01 | S. cerevisiae deletion strains, locus YOR069W, strain VPS5, stronger effect = lower value 1 | S. cerevisiae deletion strains, locus YOR070C, strain gyp1, stronger effect = lower value 0.993 | S. cerevisiae deletion strains, locus YOR080W, strain dia2, stronger effect = lower value 0.987 | S. cerevisiae deletion strains, locus YOR083W, strain WHI5, stronger effect = lower value 0.989 | S. cerevisiae deletion strains, locus YOR106W, strain vam3, stronger effect = lower value 0.968 | S. cerevisiae deletion strains, locus YOR136W, strain idh2, stronger effect = lower value 0.991 | S. cerevisiae deletion strains, locus YOR144C, strain elg1, stronger effect = lower value 1 | S. cerevisiae deletion strains, locus YOR184W, strain ser1, stronger effect = lower value 1.01 | S. cerevisiae deletion strains, locus YOR231W, strain MKK1, stronger effect = lower value 0.989 | S. cerevisiae deletion strains, locus YOR265W, strain rbl2, stronger effect = lower value 0.996 | S. cerevisiae deletion strains, locus YOR270C, strain vph1, stronger effect = lower value 1.01 | S. cerevisiae deletion strains, locus YOR290C, strain snf2, stronger effect = lower value 0.977 | S. cerevisiae deletion strains, locus YOR316C, strain cot1, stronger effect = lower value 1 | S. cerevisiae deletion strains, locus YPL051W, strain arl3, stronger effect = lower value 0.982 | S. cerevisiae deletion strains, locus YPL055C, strain LGE1, stronger effect = lower value 1.04 | S. cerevisiae deletion strains, locus YPL078C, strain atp4, stronger effect = lower value 0.986 | S. cerevisiae deletion strains, locus YPL106C, strain sse1, stronger effect = lower value 0.978 | S. cerevisiae deletion strains, locus YPL240C, strain hsp82, stronger effect = lower value 1 | S. cerevisiae deletion strains, locus YPL241C, strain CIN2, stronger effect = lower value 1 | S. cerevisiae deletion strains, locus YPL256C, strain CLN2, stronger effect = lower value 0.983 | S. cerevisiae deletion strains, locus YPR119W, strain clb2, stronger effect = lower value 0.988 | S. cerevisiae deletion strains, locus YPR141C, strain kar3, stronger effect = lower value 0.995 | S. cerevisiae deletion strains, locus YPR163C, strain tif3, stronger effect = lower value 0.994 | S. cerevisiae deletion strains, locus YPR167C, strain met16, stronger effect = lower value 1 | S. cerevisiae deletion strains, strain wtn01, stronger effect = lower value 0.989 | S. cerevisiae strains, strain wild type, stronger effect = lower value 1.01
